Test results from PubChem BioAssay AID624052 (National Center for Advancing Translational Sciences (NCATS), 2012).
Active and inactive are the calls of the source.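 The calls were made as follows: active = IC50 at or below 10 µM; inconclusive = IC50 above 10 µM but below 20 µM; inactive = IC50 of 20 µM or more.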

Target: Neuropeptide S receptor (Homo sapiens) (UniProt Q6W5P4)
Assay: Robust Characterization of Calcium Signal Transduction Antagonists of the Neuropeptide S Receptor: SAR
Conditions: CHO-NPSR cells, NPS-induced calcium fluorescence (FDSS)
From the text: Neuropeptide S receptor (NPSR), previously known as GPR154, is a recently de-orphanized G protein coupled receptor. Its endogenous ligand is the 20 amino acids peptide Neuropeptide S (NPS). […] NPS and its receptor are found in various tissues. Specifically they are highly expressed in brain areas that have been implicated in modulation of arousal, stress and anxiety. Central administration of NPS in mice produces an unusual profile of activity by inducing wakefulness and arousal, while at the same time suppressing anxiety. Therefore, NPSR may represent a novel drug target for the treatment of sleep and anxiety disorders. To identify NPSR antagonists, we developed a cell-based assay with transfected NPS receptor. NPS can stimulate the production of cAMP as well as release intracellular calcium in Chinese hamster ovary cells stably expressing NPS receptor. This change in intracellular calcium can be detected using a calcium indicator dye on a calcium imaging plate reader system (FDSS). This particular assay uses a high density of sampling across concentration-response space to establish more confidence estimates of potency. NIH Chemical Genomics Center [NCGC] NIH Molecular Libraries Probe Production centers Network [MLPCN] MLPCN Grant: DA026210 Assay Submitter (PI): Heilig, Markus Alexander
A Chinese hamster ovary (CHO) cell line stably expressing the NPS receptor (CHO-NPSR) was obtained from Dr. Heilig lab at NIAAA and maintained in F-12 Kaighn's media (Invitrogen, Carlsbad, CA, 21127) supplemented with 10 % FBS, 100 units/ml penicillin, 100 ug/ml streptomycin and 250 ug/ml geneticin at 37C, 5% CO2 in a humidified atmosphere. Before the assay, aliquots of cells were frozen and stored at -135C. The assay was performed on a FDSS-7000 kinetic plate reader in 1536-well format. For both agonist (1-220s) and antagonist (221-400s) phases, the maximums of kinetic fluorescence responses were converted separately into text files using the instrument's software data export utility. Data for agonist response were normalized to the controls for basal activity (DMSO only) and 100% activation (NPS). Data for antagonist response were normalized to the controls for basal activity (DMSO only) and 100% inhibition (No NPS control). AC50 values were determined from concentration-response data modeled with the standard Hill equation. NPS 1536-well FDSS assay protocol: (1) Frozen CHO-NPSR cells were thaw, washed once with fresh media and resuspended in F-12 Kaighn's media supplemented with 10 % FBS, 100 units/ml penicillin and 100 ug/ml streptomycin. Cells were plated at 3 ul/well (1200 cells) to black, clear-bottom, tissue-culture treated 1536-well plates, and then cultured at 37C, 5 % CO2 for 16 to 30 hours. […]

Sequence of Neuropeptide S receptor (Homo sapiens) (Q6W5P4 whole entry, looked up): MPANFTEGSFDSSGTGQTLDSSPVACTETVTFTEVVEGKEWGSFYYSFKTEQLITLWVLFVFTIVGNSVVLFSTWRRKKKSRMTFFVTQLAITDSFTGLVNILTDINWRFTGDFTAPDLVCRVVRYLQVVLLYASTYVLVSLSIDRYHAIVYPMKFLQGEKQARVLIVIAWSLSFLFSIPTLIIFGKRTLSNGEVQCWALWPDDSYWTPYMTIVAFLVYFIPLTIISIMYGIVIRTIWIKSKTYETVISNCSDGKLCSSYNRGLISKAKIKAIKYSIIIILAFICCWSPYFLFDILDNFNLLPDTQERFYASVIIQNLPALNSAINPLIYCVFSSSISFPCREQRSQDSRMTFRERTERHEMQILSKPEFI

IC50, active:
Cc1c(P(=S)(c2ccccc2)c2ccccc2)[n+]2ccccc2n1C/C=C/c1ccccc1 36.5 nM
COc1ccc(C2c3c(ncn(CCN4CCOCC4)c3=N)Oc3ccc4ccccc4c32)cc1OC (centres undefined) 4940 nM
O=C1OC(c2ccccc2)(c2ccccc2)N2CCN(C(=O)NCc3ccc(F)cc3)CC12 (centres undefined) 570 nM
CCC(C)(CCN1CCOCC1)N(Cc1cc2ccccc2n(C)c1=O)C(=O)C1CCCCC1 (centres undefined) 57.8 nM
